Among the data in article PMC8384837, “Expanding the binding specificity for RNA recognition by a PUF domain” are binding signal values, retold here.

Holding throughout (assay): yeast three-hybrid, YBZ-1, SC-Leu-His + 0.5 mM 3-AT, 4 days
What all share (conditions): tags: N-Gal4 AD-HA kept; label: inside an RPR1-promoter hybrid RNA with tandem MS2 sites; ssRNA

Test [1] concerns the target PUM1 PUF domain R5-KFK (Homo sapiens, UniProt Q14671 828-1176, C1007K;R1008F;Q1011K). A digest of the protocol:
(§1)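 Pumilio-1 PUF domain libraries, randomized at the three base-contacting residues of each repeat, were co-expressed with matching RNA elements from a centromeric plasmid in strain YBZ-1, which carries a LexA–MS2 coat fusion and a HIS3 reporter. Transformants grew for four days on SC-Leu (input) or on SC-Leu-His + 0.5 mM 3-AT (selection), and the repeat regions were PCR-amplified and Illumina-sequenced. The interaction score is the log change in variant frequency from input to selection. That logarithm is base 2, with a pseudocount of 1 where a variant was absent.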

In test [2] the target is PUM1 PUF domain R5-DFY (Homo sapiens, UniProt Q14671 828-1176, C1007D;R1008F;Q1011Y). The procedure, abridged: as §1
Test [3] deals with PUM1 PUF domain R5-RNT (Homo sapiens, UniProt Q14671 828-1176, C1007R;R1008N;Q1011T). A digest of the protocol:
as §1

Test [4] concerns the target PUM1 PUF domain R1-RAT (Homo sapiens, UniProt Q14671 828-1176, S863R;R864A;Q867T). A digest of the protocol: as §1
Test [5] deals with T1, PUM1 PUF domain R6-TFG (Homo sapiens, UniProt Q14671 828-1176, N1043T;Y1044F;Q1047G).
T1 sequence: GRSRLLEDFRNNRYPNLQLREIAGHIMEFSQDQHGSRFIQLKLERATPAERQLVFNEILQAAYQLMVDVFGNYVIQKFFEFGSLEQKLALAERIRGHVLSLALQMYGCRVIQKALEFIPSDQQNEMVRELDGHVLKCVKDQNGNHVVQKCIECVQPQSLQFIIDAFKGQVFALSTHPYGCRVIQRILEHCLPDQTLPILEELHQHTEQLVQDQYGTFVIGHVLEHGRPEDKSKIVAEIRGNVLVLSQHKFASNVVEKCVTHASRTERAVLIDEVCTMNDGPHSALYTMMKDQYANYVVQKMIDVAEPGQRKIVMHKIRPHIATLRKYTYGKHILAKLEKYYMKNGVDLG
The procedure, abridged:
as §1

Test [6] concerns the target PUM1 PUF domain R8-RRQ (Homo sapiens, UniProt Q14671 828-1176, N1122R;Y1123R). A digest of the protocol: as §1
Test [7] addresses PUM1 PUF domain R4-GPG (Homo sapiens, UniProt Q14671 828-1176, N971G;H972P;Q975G). The procedure, abridged:
as §1

In test [8] the target is PUM1 PUF domain R8-KRG (Homo sapiens, UniProt Q14671 828-1176, N1122K;Y1123R;Q1126G). The procedure, abridged:
as §1

Test [9] deals with PUM1 PUF domain R3-GRY (Homo sapiens, UniProt Q14671 828-1176, C935G;Q939Y). The procedure, abridged: as §1
The target in test [10] is PUM1 PUF domain R1-NLR (Homo sapiens, UniProt Q14671 828-1176, S863N;R864L;Q867R). The procedure, abridged:
as §1

As for “GGCUAGAACUAGUGGAUCCCCCGGCGCCCGGCGGCUCGAGCCCGGGUAAGUGUUAAUAGUCUGCAUGCCGCCGGGCGCCAUGCCUGCAGGUCGACUCUAGAAAACAUG”, the results for the binding signal in [1], in [2] and in test [3] were 5.11 log2 enrichment (interaction score), 4.07 log2 enrichment (interaction score) and 3.11 log2 enrichment (interaction score), respectively.

Consider “GGCUAGAACUAGUGGAUCCCCCGGCGCCCGGCGGCUCGAGCCCGGGUAAGUGUAAAUGGUCUGCAUGCCGCCGGGCGCCAUGCCUGCAGGUCGACUCUAGAAAACAUG”, for which, in test [4], the binding signal is 2.45 log2 enrichment (interaction score).

On to “GGCUAGAACUAGUGGAUCCCCCGGCGCCCGGCGGCUCGAGCCCGGGUAAGUGUAAAUAGUCUGCAUGCCGCCGGGCGCCAUGCCUGCAGGUCGACUCUAGAAAACAUG”, for which the binding signal in [5] was 5.01 log2 enrichment (interaction score); in test [6], 1.1 log2 enrichment (interaction score); in [7] it was 5.02 log2 enrichment (interaction score); in test [2], 2.71 log2 enrichment (interaction score); in [3], 2.05 log2 enrichment (interaction score); in test [8], 1.8 log2 enrichment (interaction score). Further, the binding signal in test [9] was 4.27 log2 enrichment (interaction score).

“GGCUAGAACUAGUGGAUCCCCCGGCGCCCGGCGGCUCGAGCCCGGGUAAGCGUAAAUAGUCUGCAUGCCGCCGGGCGCCAUGCCUGCAGGUCGACUCUAGAAAACAUG”: the binding signal is 2.97 log2 enrichment (interaction score) in test [6] and 4.19 log2 enrichment (interaction score) in [8].

Consider “GGCUAGAACUAGUGGAUCCCCCGGCGCCCGGCGGCUCGAGCCCGGGUAAGUGUAAAUUGUCUGCAUGCCGCCGGGCGCCAUGCCUGCAGGUCGACUCUAGAAAACAUG”, for which the binding signal in test [4] was 3.04 log2 enrichment (interaction score); in test [10] it was 3.68 log2 enrichment (interaction score).

Consider “GGCUAGAACUAGUGGAUCCCCCGGCGCCCGGCGGCUCGAGCCCGGGUAAGUGUACAUAGUCUGCAUGCCGCCGGGCGCCAUGCCUGCAGGUCGACUCUAGAAAACAUG”, for which, in test [7], the binding signal was 2.28 log2 enrichment (interaction score).

For the sequence “GGCUAGAACUAGUGGAUCCCCCGGCGCCCGGCGGCUCGAGCCCGGGUAAGUGUAUAUAGUCUGCAUGCCGCCGGGCGCCAUGCCUGCAGGUCGACUCUAGAAAACAUG”, in [7], the binding signal was 2.98 log2 enrichment (interaction score).

Take “GGCUAGAACUAGUGGAUCCCCCGGCGCCCGGCGGCUCGAGCCCGGGUAAGUGUAAAUCGUCUGCAUGCCGCCGGGCGCCAUGCCUGCAGGUCGACUCUAGAAAACAUG”: in test [4], the binding signal was 4.37 log2 enrichment (interaction score).

Consider “GGCUAGAACUAGUGGAUCCCCCGGCGCCCGGCGGCUCGAGCCCGGGUAAGUGUCAAUAGUCUGCAUGCCGCCGGGCGCCAUGCCUGCAGGUCGACUCUAGAAAACAUG”, for which the binding signal in test [3] was 2.85 log2 enrichment (interaction score).
